Measured values reported in PubChem BioAssay AID2111 (National Center for Advancing Translational Sciences (NCATS), 2009).
Several values for one entry are separate records, joined by “and”; a condition that tells them apart may be missing. Identical values can stand only once. Activity calls are given as the source filed them. The call rests on the fitted dose curve; in most records, active means well fitted curve in either direction with a large enough effect; inconclusive means small, poorly fitted or top-dose-only effect; inactive means no such curve, though single readings can be large or run the other way.

These molecules were tested against Lysosomal alpha-glucosidase (Homo sapiens) (UniProt P10253) (assay: Confirmation of Inhibitors and Activators of Human alpha-Glucosidase From Spleen Homogenate Using an Alternate Red Fluorescent Susbtrate). Conditions: resorufin-glucoside fluorescence; series mostly up to 62.8 µM; activity change, negative = inhibition: at the top concentration.
Source text: NIH Chemical Genomics Center [NCGC] NIH Molecular Libraries Probe Production centers Network [MLPCN] MLPCN Grant: 1R03MH084841-01 Assay Submitter (PI): Wei Zheng NCGC Assay Overview: Alpha-glucosidase is responsible for hydrolysis of terminal, non-reducing 1,4-linked alpha-D-glucose residues with release of alpha-D-glucose. It is a lysosomal hydrolase that is required for the degradation of a small percentage (1-3%) of cellular glycogen in human. Deficiency of this enzyme results in glycogen-storage disease type II (GSDII), also referred to as Pompe disease, an autosomal recessive disorder. Structurally normal glycogen is accumulated in lysosomes and cytoplasm in affected patients, primarily in muscle tissues. Excessive glycogen storage within lysosomes may interrupt normal functioning of other organelles and leads to cellular injury. In turn, this leads to enlargement and dysfunction of the entire organ involved (eg, cardiomyopathy and muscle weakness). It has reported that the improper folding and trafficking of alpha-glucosidase resultinged from the genetic mutations may account for a significant number of Pomrope patients. […] We optimized this alpha-glucosidase assay in 1536-well plate format for identifying the novel small molecule inhibitors with the structures other than the sugar analogs in order to develop the new pharmacological chaperones. In particular, this assay is directed towards discovering compounds active in a more natural setting, tissue homogenate, that may have been missed by screens of the purified enzyme under more stringent conditions. This assay attempted to confirm hits from the primary screening using an alternate fluor than the primary screen used.
NCGC Assay Protocol Summary: This is a fluorogenic enzyme assay with Resorufin-alpha-D-glucopyranoside as the substrate and human spleen homogenate containing alpha-glucosidase as the enzyme preparation. Upon hydrolysis of this fluorogenic substrate, the resulting product, resorufin (which excites at 573 nm and emits at 610 nm) can be detected by a fluorescence plate reader. Data were normalized to the controls for basal activity (without enzyme) and 100% activity (with enzyme). The AC50 values were determined from concentration-response data modeled with the standard Hill equation. Assay buffer: 50 mM citric acid (titrated with potassium phosphate to pH 5.0), 0.01% Tween-20 (pH 5.0 is an optimal condition for this enzyme assay) 1536-well assay protocol for the alpha-glucosidase from human spleen homogenate: (1) Add 2 ul/well spleen homogenate (1 ug) (2) Add 23 nL compounds in DMSO solution. The final titration was 0.5 nM to 58 uM. (3) Add 2 ul of substrate (1 mM final) (4) Incubate at 37 C for 40 min (5) Add 2 ul stop solution (1M NaOH and 1M Glycine mixture, pH 10) (6) Detect the assay plate in a ViewLux plate reader (PerkinElmer) with […]. Keywords: Alpha-glucosidase, Pompe Disease, pharmacological chaperone, chaperone therapy, high throughput screening, alpha-glucosidase inhibitor, MLSMR, MLSCN, NIH Roadmap, qHTS and NCGC

Activity change, negative = inhibition, inactive:
CC(=O)c1ccc(N2CCN(S(=O)(=O)c3ccc(N4CCCC4=O)cc3)CC2)cc1 2.9%, CCCCN1C[C@H](O)[C@@H](O)[C@H](O)[C@H]1CO -94.3%, O=C1Cc2cc(S(=O)(=O)N3CCN(c4ccc(Cl)cc4)CC3)ccc2N1 -28.1% [at 130 µM], CC(=O)c1ccc(N2CCN(S(=O)(=O)c3ccc4[nH]c(=O)[nH]c4c3)CC2)cc1 -4.25%, CC(=O)c1ccc(N2CCN(C(=O)c3ccc4c(c3)CC(=O)N4)CC2)cc1 -5.87%

Potency, active:
CCCN1CNc2c(c(=O)[nH]c(=S)n2CCc2cc(OC)cc(OC)c2)C1 7.94 µM, CCCN1CNc2c(c(=O)[nH]c(=S)n2CCc2ccc(OC)c(OC)c2)C1 8.91 µM, COc1ccc(CCn2c3c(c(=O)[nH]c2=S)CN(Cc2ccccc2)CN3)cc1OC 7.94 µM, CCCN1CNc2c(c(=O)[nH]c(=S)n2CCc2ccccc2Cl)C1 11.2 µM, CC(=O)c1ccc(N2CCN(S(=O)(=O)c3ccc4c(c3)CC(=O)N4)CC2)cc1 1.03 µM [inhibitor] and 943 nM [inhibitor] and 2.06 µM [inhibitor], CCCN1CNc2c(c(=O)[nH]c(=S)n2CCc2ccc(Cl)cc2)C1 11.2 µM
